Reference: PubChem BioAssay (EPA / NIEHS)
Calls of active or inactive are those of the source. Rule for the calls: active = hit-call score of the fitted dose curve at least 0.9, where 1 is the maximum; inactive = score below 0.9.

read-out: C-C motif chemokine 2 (Homo sapiens) (UniProt P13500); test: BSK_KF3CT_MCP1: BioMAP Diversity Plus: KF3CT Assay for Monocyte Chemoattractant Protein 1 (MCP1/CCL2) Biomarker Activity (AID 2283073); details: primary human keratinocytes with fibroblasts; actives raise or lower the signal
Protocol: BSK_KF3CT is a cell-based, multiplexed-readout assay that uses keratinocytes and foreskin fibroblasts, a human skin primary cell co-culture, with measurements taken at 24 hours after chemical dosing in a 96-well plate.BSK_KF3CT_MCP1 is an assay component measured in the BSK_KF3CT assay. It measures MCP-1 antibody related to regulation of gene expression using ELISA technology.Data from the assay component BSK_KF3CT_MCP1 was analyzed into 1 assay endpoint. This assay endpoint, BSK_KF3CT_MCP1, was analyzed with bidirectional fitting relative to DMSO as the negative control and baseline of activity. Using a type of binding reporter, gain or loss-of-signal activity can be used to understand changes in the signaling as they relate to the gene CCL2. Furthermore, this assay endpoint can be referred to as a primary readout, because this assay has produced multiple assay endpoints where this one serves a signaling function. To generalize the intended target to other relatable targets, this assay endpoint is annotated to the cytokine intended target family, where the subfamily is chemotactic factor.
The levels of cell surface (or secreted, indicated by the prefix "s") biomarker endpoints were measured by ELISA. Overt cytotoxicity to cells in confluent adherent cultures (all systems other than the BT system) was assessed by measuring total protein levels using sulforhodamine B (SRB) staining in parallel cultures at the time of biomarker measurements, indicated as SRB endpoints. For proliferation assays for adherent cell types, individual cell types are cultured at sub-confluence and relative cell numbers quantified by SRB staining at time points optimized for each system (48 h: 3C and CASM3C systems; 72 h: BT and HDF3CGF systems; 96 h: SAg system). SRB was performed by staining cells with 0.1% SRB after fixation with 10% TCA and reading wells at 560 nm.Viability and proliferation of PBMC (T cells) was quantified by Alamar Blue reduction for the SAg and BT systems. For PBMC viability (referred to as PBMC Cytotoxicity within the assay endpoint names), cells were plated (75,000/well in a 96-well plate) and then chemical samples added for 1 h before addition of activators, SEB and TSST-1 (20 ng/mL final concentration each). Cells were incubated for 90 h. Then, Alamar Blue (20 uL/well) (Invitrogen, Cat DAL1100) was added for 6 h, and the plates were read with a fluorescence microplate reader at 546/580 nm (excitation/emission). For PBMC proliferation, cells were plated and activated as above but incubated for only 16 h prior to addition of Alamar Blue. Plates were read after 6 h.

SMILES | outcome | AC50
CC(C)(C)c1cc(O)c(C(C)(C)C)cc1O | inactive | 
CCCCCC(=O)O | inactive | 
Cc1ccc(C)c(O)c1C | inactive | 
CC1(C)CC(N=C=O)CC(C)(CN=C=O)C1 (stereo not given) | inactive | 
FC(F)(F)C(F)(F)C(F)(F)C(F)(F)C(F)(F)C(F)(F)CCI | inactive | 
Cc1c(C(=O)O)c(O)cc2c1C(=O)c1c(O)c([C@@H]3O[C@H](CO)[C@@H](O)[C@H](O)[C@H]3O)c(O)c(O)c1C2=O | inactive | 
CC(=O)C(C)=CC1C(C)=CCCC1(C)C (stereo not given) | inactive | 
Cc1ccc(C)c(C)c1 | inactive | 
O=c1c(O)c(-c2ccc(O)c(O)c2)oc2cc(O)cc(O)c12 |  | 24.2 µM (active)
C=CCOC(=O)c1ccccc1C(=O)OCC=C | inactive | 
CCCCCCOCCO | inactive | 
CCOc1ccc2c(c1)C(C)=CC(C)(C)N2 | inactive | 
O=c1[nH]cc(F)c(=O)[nH]1 | inactive | 
CCOC(=O)C(C)(C)Oc1ccc(Cl)cc1 | inactive | 
CCCCCCCCCCC | inactive | 
CCCCc1ccc2c(n1)[C@@H](c1ccc(OC)cc1C[C@H](C)C(=O)O)[C@H](C(=O)O)[C@H]2c1ccc2c(c1)OCO2 | inactive | 
COc1ccc2c(c1)c(CC(=O)O)c(C)n2C(=O)c1ccc(Cl)cc1 | inactive | 
NCCO | inactive | 
Nc1nc(N)c2nc(CNc3ccc(C(=O)N[C@@H](CCC(=O)O)C(=O)O)cc3)cnc2n1 | inactive | 
CCc1c(C(=O)NN2CCCCC2)nn(-c2ccc(Cl)cc2Cl)c1-c1ccc(Br)cc1 |  | 13 µM (active)

SMILES | outcome | AC50
C[C@]12C=CC(=O)C=C1CC[C@@H]1[C@@H]2C(=O)C[C@@]2(C)[C@H]1CC[C@]2(O)C(=O)CO | inactive | 
C[Si]1(C)O[Si](C)(C)O[Si](C)(C)O[Si](C)(C)O1 | inactive | 
CCCCCCC(=O)OCC | inactive | 
CC(=O)OC/C=C(\C)CCC=C(C)C | inactive | 
Cc1cccc([N+](=O)[O-])c1C | inactive | 
C=CCc1ccc(O)c(OC)c1 | inactive | 
CCCCC(CC)COC(=O)CC(C(=O)OCC(CC)CCCC)S(=O)(=O)O (stereo not given) |  | 3.25 µM (active)
O=[N+]([O-])C(CO)(CO)CO | inactive | 
COCCOCCOC | inactive | 
c1cc(-c2ccncc2)ccn1 | inactive | 
CNC(=O)[C@H]1O[C@@H](n2cnc3c(NCc4cc(Cl)ccc4OCc4cc(C)no4)ncnc32)[C@H](O)[C@@H]1N | inactive | 
O=C(N[C@@H](Cc1ccccc1)[C@@H](O)C(=O)N1C[C@@H](O)[C@@H](O)C1)c1cc2cc(Cl)ccc2[nH]1 | inactive | 
C1CCC(SSC2CCCCC2)CC1 | inactive | 
Cc1ccccc1Cl | inactive | 
NCC1(Cc2noc(=O)[nH]2)CCCCC1 | inactive | 
Nc1ccccc1N | inactive | 
NC(=O)Cn1c(=O)cc(CCN2CCN(c3nccc4sccc34)CC2)c2ccc(F)cc21 | inactive | 
O=C(OCCCCCOC(=O)c1ccccc1)c1ccccc1 | inactive | 
Cc1cc(=O)[nH]c(=S)[nH]1 | inactive | 
COc1cc(C=O)ccc1O | inactive | 
